Here are results for 21 compounds from PubChem BioAssay (Tox21).

Results filed as inconclusive are left out. Activity calls are given as the source filed them. Unless noted, calls follow the shape of the dose curve; as a rule, active = well fitted curve in the direction sought with a large enough effect in the repeat runs; inconclusive = weak or mixed curves; inactive = no such curve, though single readings can be large; an effect the other way counts as inactive or inconclusive.

Assay [1] in a line: qHTS assay to identify small molecule antagonists of the thyroid receptor (TR) signaling pathway (AID 743065). Also: nearly all actives have a fitted effect of over 55% in size. Also: potency is read from the fitted curve at half-maximal effect. A digest of the protocol:
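Antagonism measured as loss of luciferase signal in GH3 cells stably carrying a TRE-luciferase reporter, co-treated with compound and T3 (1 nM final) for 23.5 h at 37 C. Viability was read in the same well by CellTiter-Fluor.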

Assay [2] relates to thyroid hormone receptor (rat, GH3 cells). Description: qHTS assay to identify small molecule agonists of the thyroid receptor (TR) signaling pathway (AID 743066; calls by dose curve).
Assay [3] concerns the target Estrogen receptor (Homo sapiens) (UniProt P03372). Description: qHTS assay to identify small molecule antagonists of the estrogen receptor alpha (ER-alpha) signaling pathway (AID 743069; active = well fitted curve in the direction sought with a large enough effect in the signal ratio in the repeat runs, not every such curve was filed as active; the % refers to the signal ratio). A digest of the protocol: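 Antagonist mode: compounds in DMSO were co-added with 17beta-estradiol to ER-alpha-bla HEK293 cells (2% charcoal-stripped serum) and left 18 h at 37C. Reporter inhibition was measured as FRET fluorescence after 2 h LiveBLAzer substrate at room temperature.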

Assay [4] can be described thus: qHTS assay to identify small molecule antagonists of the estrogen receptor alpha (ER-alpha) signaling pathway - cell viability counter screen (AID 743074; calls by dose curve;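 also: HEK293 cells carrying ER-alpha-UAS-bla reporter stimulated with 17beta-estradiol; nearly all actives have a fitted effect of over 45% in size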).
In assay [5] the target is Estrogen receptor (Homo sapiens) (UniProt P03372). In words: qHTS assay to identify small molecule agonists of the estrogen receptor alpha (ER-alpha) signaling pathway (AID 743075; calls by dose curve;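 also: HEK293 GripTite cells with ER-alpha and UAS-driven beta-lactamase reporter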).
Sequence of Estrogen receptor (Homo sapiens) (P03372 whole entry, looked up): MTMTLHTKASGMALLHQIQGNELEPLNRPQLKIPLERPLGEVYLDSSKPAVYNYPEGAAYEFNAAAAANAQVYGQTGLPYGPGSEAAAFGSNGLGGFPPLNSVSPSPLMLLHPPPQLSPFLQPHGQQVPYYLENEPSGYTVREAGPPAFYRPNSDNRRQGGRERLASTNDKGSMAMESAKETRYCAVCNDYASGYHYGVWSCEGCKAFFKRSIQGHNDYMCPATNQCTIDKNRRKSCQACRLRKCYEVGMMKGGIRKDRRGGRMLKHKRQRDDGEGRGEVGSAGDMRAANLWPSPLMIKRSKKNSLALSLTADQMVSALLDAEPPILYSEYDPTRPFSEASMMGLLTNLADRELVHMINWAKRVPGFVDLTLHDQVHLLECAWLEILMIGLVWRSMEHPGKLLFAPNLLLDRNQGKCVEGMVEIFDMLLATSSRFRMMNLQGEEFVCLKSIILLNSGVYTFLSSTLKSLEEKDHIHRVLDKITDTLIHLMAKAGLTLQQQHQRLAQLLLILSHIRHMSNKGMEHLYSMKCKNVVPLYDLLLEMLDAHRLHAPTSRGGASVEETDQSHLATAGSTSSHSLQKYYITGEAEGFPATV
For assay [6] the target is unchanged. In words: qHTS assay to identify small molecule agonists of the estrogen receptor alpha (ER-alpha) signaling pathway using the BG1 cell line (AID 743079). Also: nearly all actives have a fitted effect of over 20% in size.
Assay [7] in a line: qHTS assay to identify small molecule antagonists of the estrogen receptor alpha (ER-alpha) signaling pathway using the BG1 cell line (AID 743080; calls by dose curve;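 also: BG1 cells stimulated with 17beta-estradiol alongside compound; series mostly up to about 70 µM; nearly all actives have a fitted effect of over 25% in size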). In short, it runs like this: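 Seeding, 24 h rest, compound transfer from DMSO, 17beta-estradiol addition, 21.5 h incubation, CellTiter-Fluor (30 min, 37 C), then ONE-Glo (30 min, room temperature): this sequence was run on BG1-Luc-4E2 reporter cells.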

A short description of assay [8]: qHTS assay to identify small molecule antagonists of the estrogen receptor alpha (ER-alpha) signaling pathway using the BG1 cell line - cell viability counter screen (AID 743081).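 Also: compound given together with 17beta-estradiol as the ER stimulus; series mostly up to about 70 µM; nearly all actives have a fitted effect of over 45% in size.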
The target in a further assay is Aromatase (Homo sapiens) (UniProt P11511). Description: qHTS assay to identify aromatase inhibitors (AID 743083). Also: series mostly up to about 70 µM; nearly all actives have a fitted effect of over 55% in size.
Sequence of Aromatase (Homo sapiens) (P11511 whole entry, looked up): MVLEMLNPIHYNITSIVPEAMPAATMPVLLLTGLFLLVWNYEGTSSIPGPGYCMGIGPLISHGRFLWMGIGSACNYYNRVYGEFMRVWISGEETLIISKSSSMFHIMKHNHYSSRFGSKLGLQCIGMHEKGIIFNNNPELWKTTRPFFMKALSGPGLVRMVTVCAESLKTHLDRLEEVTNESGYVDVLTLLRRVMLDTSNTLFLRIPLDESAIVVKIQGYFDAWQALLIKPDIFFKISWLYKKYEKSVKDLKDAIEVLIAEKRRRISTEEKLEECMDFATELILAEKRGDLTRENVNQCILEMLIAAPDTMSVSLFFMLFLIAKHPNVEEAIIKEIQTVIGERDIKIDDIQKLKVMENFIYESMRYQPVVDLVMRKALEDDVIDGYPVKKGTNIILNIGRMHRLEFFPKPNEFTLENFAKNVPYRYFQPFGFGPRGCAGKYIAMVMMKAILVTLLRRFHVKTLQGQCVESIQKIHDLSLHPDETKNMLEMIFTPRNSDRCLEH
A short description of assay [9]: qHTS assay to identify small molecule antagonists of the thyroid receptor (TR) signaling pathway - cell viability counter screen (AID 743064). Also: potency is read from the fitted curve at half-maximal effect; nearly all actives have a fitted effect of over 50% in size. In short, it runs like this:
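GH3.TRE-Luc cells, 4 h pre-plating; cpd + T3 1 nM final; 37 °C 23.5 h; CellTiter-Fluor 30 min; fluorescence read.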

Consider `CC(=O)/C=C/c1ccco1`, for which the Potency entry in [1], in assay [2], in assay [3], in assay [4], in [5] and in [6] was “inactive” each time. The compound was classed as inactive (in [7]; in assay [8]; in the assay with Aromatase (Homo sapiens)).

As for `CCNC(=O)NCCCOc1cccc(CN2CCCCC2)c1`, the Potency result in assay [1], in assay [2], in assay [3], in assay [5] and in assay [6] was “inactive” each time. In addition, the compound was classed as inactive (in assay [7]; in [8]; with Aromatase (Homo sapiens)).

Turning to `C=CCOC(=O)c1ccc(C(=O)OCC=C)c(C(=O)OCC=C)c1`, the Potency result in assay [1], in assay [2], in assay [3], in [5] and in [6] was “inactive” throughout. Besides, the outcome (in assay [7]; in assay [8]; with Aromatase (Homo sapiens)) was inactive.

Take `Cc1nc2ccccc2c(=O)o1`: the Potency result in assay [1], in assay [2], in assay [3], in assay [4], in assay [5] and in assay [6] was “inactive” each time. In addition, the compound was classed as inactive (in assay [7]; in [8]; in the assay with Aromatase (Homo sapiens)).

Regarding `Nc1c(NC/C=C\COc2cc(CN3CCCCC3)ccn2)c(=O)c1=O`, in [9], the Potency was 23.7 µM (active). In [4], the Potency entry is “inactive”. The result with Aromatase (Homo sapiens) was inactive.

On to `CC(C)(c1ccc(Oc2ccc3c(c2)C(=O)OC3=O)cc1)c1ccc(Oc2ccc3c(c2)C(=O)OC3=O)cc1`, for which the Potency entry in assay [1], in assay [2], in assay [3], in assay [4], in assay [5] and in [6] was “inactive” throughout. For the same compound, the compound was called inactive (in assay [7]; in assay [8]; in the assay with Aromatase (Homo sapiens)).

Consider `CCCCCCCCCCCCC1CO1` (stereo not given), for which the Potency result in assay [1], in [2], in [3], in assay [4], in assay [5] and in [6] was “inactive” throughout. For the same compound, the compound was called inactive (in [7]; in assay [8]; with Aromatase (Homo sapiens)).

As to `O=C1OC(=O)c2cc(Oc3ccc4c(c3)C(=O)OC4=O)ccc21`, the Potency entry in [1], in assay [2], in [3], in assay [4], in assay [5] and in assay [6] was “inactive” each time. The compound was classed as inactive (in assay [7]; in assay [8]; with Aromatase (Homo sapiens)).

In the case of `Cc1nc([N+](=O)[O-])cn1-c1ccc([N+](=O)[O-])cc1`, the Potency result in assay [1], in assay [2], in assay [3], in assay [4], in assay [5] and in [6] was “inactive” throughout. Moreover, the compound was called inactive (in assay [7]; in assay [8]; with Aromatase (Homo sapiens)).

With `CC1=NN(c2ccc(S(=O)(=O)O)cc2)C(=O)C1N=Nc1ccccc1` (stereo not given), the Potency result in [1], in [2], in assay [3], in assay [4], in assay [5] and in assay [6] was “inactive” in each case. Moreover, the compound was classed as inactive (in [7]; with Aromatase (Homo sapiens)).

As to `O=C1OC(=O)c2ccccc21`, the Potency result in [1], in [2], in assay [3], in [4], in assay [5] and in assay [6] was “inactive” each time. For the same compound, the compound was classed as inactive (in assay [7]; in assay [8]; with Aromatase (Homo sapiens)).

In the case of `Nc1ccc(S(=O)(=O)NC(=O)c2ccccc2)cc1`, the Potency entry in [1], in [2], in assay [3], in assay [4], in assay [5] and in [6] was “inactive” each time. Besides, the call (in [7]; in assay [8]; with Aromatase (Homo sapiens)) was inactive.

On to `Cc1cc(C)cc([N+](=O)[O-])c1`, for which the Potency result in assay [1], in assay [2], in [3], in assay [4], in [5] and in assay [6] was “inactive” in each case. Besides, the result (in [7]; in [8]; with Aromatase (Homo sapiens)) was inactive.

For `Cc1ccccc1C`, the Potency entry in assay [3], in assay [4], in [5] and in assay [6] was “inactive” throughout. Further, the result (in assay [7]; in assay [8]; in the assay with Aromatase (Homo sapiens)) was inactive.

With `CCCCCC1CCCC(=O)O1` (stereo not given), the Potency entry in assay [1], in assay [2] and in [4] was “inactive” each time. The result (in [8]; with Aromatase (Homo sapiens)) was inactive.

As for `C=CCOc1cc(Cl)ccc1C(=O)NCCN(CC)CC`, the Potency in [1] was 13.3 µM (active). For the same compound, the Potency entry in assay [2] and in assay [4] was “inactive” each time. Further, the compound was classed as inactive (in [8]; with Aromatase (Homo sapiens)).

`C/C=C(\C)C(=O)OCC/C=C\CC`: the Potency entry in assay [2] and in assay [4] was “inactive” each time. The result in assay [8] was inactive.

With `CCC1Nc2cc(Cl)c(S(N)(=O)=O)cc2S(=O)(=O)N1` (stereo not given), the Potency result in assay [1], in assay [2] and in assay [4] was “inactive” in each case. Also, the call with Aromatase (Homo sapiens) was inactive.

Regarding `C[CH2][Ge]([Cl])([CH2]C)[CH2]C`, the Potency entry in assay [1] and in assay [2] was “inactive” each time. For the same compound, the call (in assay [8]; with Aromatase (Homo sapiens)) was inactive.

On to `O=C1CC[C@H](C(=O)N2CCCCC2)N1`, for which the Potency entry in assay [5] and in [6] was “inactive” throughout. For the same compound, the call (in assay [7]; in the assay with Aromatase (Homo sapiens)) was inactive.

For the compound `CCCCCCCCCCCCCCCCI`, the Potency result in assay [1], in assay [2] and in assay [4] was “inactive” in each case. For the same compound, the compound was called inactive (in assay [8]; in the assay with Aromatase (Homo sapiens)).
